Data on 15 compounds can be found in the supplement of paper PMC6089552.

The test system of the test is A673/TR/shEF. As to the kind of experiment: cell viability (LOESS-normalised, relative to median of negative controls) (log2 ratio); higher = more viable cells (less compound effect), active = hit call of the paper (over 3 MAD below the median). To be noted: treatment time: 72 h. Summed up: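 A673/TR/shEF Ewing sarcoma cells (1,500 per well, 384-well plates) were grown with or without doxycycline to induce EWS-FLI1 shRNA knockdown, starting 24 h before compounds. Library compounds at two or more concentrations, with DMSO controls, were added for three days. Cell viability was read by CellTiter-Glo luminescence on an Envision reader, then LOESS-corrected per plate, divided by the median of negative controls and log2-transformed. Hits were wells at least three median absolute deviations from the median of all screened wells.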

[1] abbreviates: 0.25 µM, library screen: screen1, EWS-FLI1 expression: high (no doxycycline).
[2] abbreviates: 0.25 µM, library screen: screen1, EWS-FLI1 expression: low (doxycycline-induced shRNA knockdown).
[3] abbreviates: 2.5 µM, library screen: screen1, EWS-FLI1 expression: high (no doxycycline).
Where [4] appears, read: 2.5 µM, library screen: screen1, EWS-FLI1 expression: low (doxycycline-induced shRNA knockdown).
[5] abbreviates: 0.103 µM, library screen: screen3, EWS-FLI1 expression: high (no doxycycline).
Setting [6] is: 0.103 µM, library screen: screen3, EWS-FLI1 expression: low (doxycycline-induced shRNA knockdown).
The mark [7] stands for this setting: 0.308 µM, library screen: screen3, EWS-FLI1 expression: high (no doxycycline).
[8] abbreviates: 0.308 µM, library screen: screen3, EWS-FLI1 expression: low (doxycycline-induced shRNA knockdown).
[9] abbreviates: 0.926 µM, library screen: screen3, EWS-FLI1 expression: high (no doxycycline).
The mark [10] stands for this setting: 0.926 µM, library screen: screen3, EWS-FLI1 expression: low (doxycycline-induced shRNA knockdown).
Setting [11] is: 2.8 µM, library screen: screen3, EWS-FLI1 expression: high (no doxycycline).
Setting [12] is: 2.8 µM, library screen: screen3, EWS-FLI1 expression: low (doxycycline-induced shRNA knockdown).
The mark [13] stands for this setting: 8.3 µM, library screen: screen3, EWS-FLI1 expression: high (no doxycycline).
Setting [14] is: 8.3 µM, library screen: screen3, EWS-FLI1 expression: low (doxycycline-induced shRNA knockdown).
[15] abbreviates: 25 µM, library screen: screen3, EWS-FLI1 expression: high (no doxycycline).
Where [16] appears, read: 25 µM, library screen: screen3, EWS-FLI1 expression: low (doxycycline-induced shRNA knockdown).
Setting [17] is: 0.25 µM, library screen: screen2, EWS-FLI1 expression: high (no doxycycline).
Setting [18] is: 0.25 µM, library screen: screen2, EWS-FLI1 expression: low (doxycycline-induced shRNA knockdown).
Where [19] appears, read: 2.5 µM, library screen: screen2, EWS-FLI1 expression: high (no doxycycline).
Setting [20] is: 2.5 µM, library screen: screen2, EWS-FLI1 expression: low (doxycycline-induced shRNA knockdown).
[21] abbreviates: 0.025 µM, library screen: screen1, EWS-FLI1 expression: high (no doxycycline).
[22] abbreviates: 0.025 µM, library screen: screen1, EWS-FLI1 expression: low (doxycycline-induced shRNA knockdown).
The mark [23] stands for this setting: 25 µM, library screen: screen1, EWS-FLI1 expression: high (no doxycycline).
The mark [24] stands for this setting: 25 µM, library screen: screen1, EWS-FLI1 expression: low (doxycycline-induced shRNA knockdown).

Structures are written as SMILES. Out of some 3,200 compounds screened, about 300 (9.4%) showed activity. This excerpt belongs to a sample that is enriched for actives. Values without a mark were called inactive.

Turning to `CC(=O)O[C@H]1C[C@@H](OC(C)=O)C(C)(C)C2C[C@@H](OC(C)=O)[C@]3(C)C(CC[C@@]4(C)[C@H](c5ccoc5)C(=O)[C@H]5O[C@]543)[C@]21C` (stereo not given in full), the “cell viability (log2)” value is, setting by setting: under setting [1], 0.0663; under setting [2], 0.135; under setting [3], 0.0399; under setting [4], 0.171.

Turning to `c1ccc2c(c1)cc1ccc3cccc4ccc2c1c34`, the “cell viability (log2)” value is 0.0949 under setting [1], 0.14 under setting [2], 0.11 under setting [3] and 0.179 under setting [4].

With `Cc1c(N)nc(C(CC(N)=O)NCC(N)C(N)=O)nc1C(=O)NC(C(=O)NC(C)C(O)C(C)C(=O)NC(C(=O)NCCc1nc(-c2nc(C(=O)NCCC[S+](C)C)cs2)cs1)C(C)O)C(O[C@@H]1O[C@@H](CO)[C@@H](O)[C@H](O)[C@@H]1O[C@H]1O[C@H](CO)[C@@H](O)[C@H](OC(N)=O)[C@@H]1O)c1cnc[nH]1` (stereo not given in full), the “cell viability (log2)” value is 0.0914 under setting [5]; 0.135 under setting [6]; 0.115 under setting [7]; 0.0961 under setting [8]; 0.0288 under setting [9]; 0.0331 under setting [10]. Further, the “cell viability (log2)” value under setting [11] was 0.152; the “cell viability (log2)” value under setting [12] is 0.1; the “cell viability (log2)” value under setting [13] was 0.12; the “cell viability (log2)” value under setting [14] is 0.0649; the “cell viability (log2)” value under setting [15] is 0.18; the “cell viability (log2)” value under setting [16] is 0.0742.

In the case of `O=C(CCCN1CCC2(CC1)C(=O)N(CCc1ccc(N=C=S)cc1)CN2c1ccccc1)c1ccc(F)cc1`, the “cell viability (log2)” value is 0.156 under setting [17], 0.15 under setting [18], 0.122 under setting [19] and 0.0672 under setting [20].

Regarding `C[C@@]12C(=O)OC(=O)[C@]1(C)[C@H]1CC[C@@H]2O1`, the “cell viability (log2)” value is, setting by setting: under setting [21], 0.0446; under setting [22], 0.00348; under setting [1], 0.0474; under setting [2], -0.0807; under setting [17], 0.254; under setting [18], 0.0884. The “cell viability (log2)” value by setting is: under setting [3], 0.0534; under setting [4], 0.0478; under setting [19], 0.0871; under setting [20], 0.00613; under setting [23], 0.0285; under setting [24], -0.0214.

As to `CC1(C(=O)O)C2CCC(O2)C1(C)C(=O)O` (stereo not given), the “cell viability (log2)” value under setting [21] was 0.144; the “cell viability (log2)” value under setting [22] was -0.0798; the “cell viability (log2)” value under setting [1] was 0.0748; the “cell viability (log2)” value under setting [2] was -0.099; the “cell viability (log2)” value under setting [17] is 0.137; the “cell viability (log2)” value under setting [18] is 0.0724. For the same compound, the “cell viability (log2)” value runs as follows: under setting [3], -0.00382; under setting [4], -0.0912; under setting [19], 0.0145; under setting [20], 0.0152; under setting [23], -0.932 (active); under setting [24], -0.597 (active).

As for `N[C@@]1(C(=O)O)CC[C@@H](C(=O)O)C1`, the “cell viability (log2)” value is, setting by setting: under setting [17], 0.102; under setting [18], 0.109; under setting [19], 0.101; under setting [20], 0.133.

Turning to `S=C(NC1CCCCC1)N1CCC(c2cnc[nH]2)CC1`, the “cell viability (log2)” value was 0.127 under setting [17], 0.0827 under setting [18], 0.121 under setting [19] and 0.058 under setting [20].

As for `CCC(C)c1cnc(CC(C)C)c(=O)n1O` (stereo not given), the “cell viability (log2)” value runs as follows: under setting [1], 0.088; under setting [2], 0.0724; under setting [3], 0.0675; under setting [4], 0.0404.

In the case of `CCOC(=O)c1cncn1C(C)c1ccccc1` (stereo not given), the “cell viability (log2)” value is, setting by setting: under setting [5], 0.148; under setting [6], 0.103; under setting [7], 0.128; under setting [8], 0.0765; under setting [9], 0.0647; under setting [10], 0.0966. In addition, the “cell viability (log2)” value was 0.203 under setting [11]; 0.0919 under setting [12]; 0.131 under setting [13]; 0.046 under setting [14]; 0.154 under setting [15]; 0.157 under setting [16].

Regarding `N#C/C(=C\c1cccc(O)c1)C(=O)O`, the “cell viability (log2)” value by setting is: under setting [1], 0.0765; under setting [2], 0.115; under setting [3], 0.0856; under setting [4], 0.0942.

As to `COc1cc2c(cc1OC)C(C)NCC2` (stereo not given), the “cell viability (log2)” value under setting [1] is 0.121, the “cell viability (log2)” value under setting [2] was 0.123, the “cell viability (log2)” value under setting [3] was 0.193 and the “cell viability (log2)” value under setting [4] is 0.143.

For `CC[C@H]1CN2CCc3cc(OC)c(OC)cc3[C@@H]2C[C@@H]1C[C@H]1NCCc2cc(OC)c(OC)cc21`, the “cell viability (log2)” value reads like this: (0.025 µM, library screen: screen2, EWS-FLI1 expression: high (no doxycycline)) 0.187; (0.025 µM, library screen: screen2, EWS-FLI1 expression: low (doxycycline-induced shRNA knockdown)) 0.0478; under setting [1], 0.11; under setting [2], 0.116; under setting [17], -0.895 (active); under setting [18], -0.442 (active). The “cell viability (log2)” value was -1.08 (active) under setting [3]; -0.152 (active) under setting [4]; -2.19 (active) under setting [19]; -1.21 (active) under setting [20]; -2.91 (active) (25 µM, library screen: screen2, EWS-FLI1 expression: high (no doxycycline)); -1.84 (active) (25 µM, library screen: screen2, EWS-FLI1 expression: low (doxycycline-induced shRNA knockdown)).

Consider `COc1cc2c(cc1O)CCNC2C` (stereo not given), for which the “cell viability (log2)” value under setting [1] was -0.0405, the “cell viability (log2)” value under setting [2] was -0.0233, the “cell viability (log2)” value under setting [3] was 0.0226 and the “cell viability (log2)” value under setting [4] is 0.0664.

Take `Clc1ccc(Cl)cc1`: the “cell viability (log2)” value by setting is: under setting [1], 0.0995; under setting [2], 0.0885; under setting [3], 0.0618; under setting [4], 0.0905.
